Experiment [1] is described as follows: Quantitative High-Throughput drug screen in 47 multiple myeloma cell lines against the NCATS MIPE library collection: KMS34_JCRB cell viability assay (AID 1918985). Further: nearly all actives have a fitted effect of over 40% in size. Further: potency means the concentration at half of the fitted maximal effect. The essentials: (§1)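 500 cells/well; MIPE 4.0 drugs pin-transferred; 48 h, 37C, 5% CO2. CellTiter-Glo, 5 min RT, luminescence. Controls: DMSO 100%, media 0%.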
A short description of experiment [2]: Quantitative High-Throughput drug screen in 47 multiple myeloma cell lines against the NCATS MIPE library collection: OCIMY7_PLB cell viability assay (AID 1918987). Further: nearly all actives have a fitted effect of over 65% in size. Further: potency means the concentration at half of the fitted maximal effect. The essentials:
as §1

Experiment [3] can be described thus: Quantitative High-Throughput drug screen in 47 multiple myeloma cell lines against the NCATS MIPE library collection: OCIMY5_PLB cell viability assay (AID 1918988). Further: nearly all actives have a fitted effect of over 65% in size. Further: potency means the concentration at half of the fitted maximal effect. A digest of the protocol: as §1
The nature of experiment [4]: Quantitative High-Throughput drug screen in 47 multiple myeloma cell lines against the NCATS MIPE library collection: OPM1_PLB cell viability assay (AID 1918989). Further: nearly all actives have a fitted effect of over 40% in size. Further: potency means the concentration at half of the fitted maximal effect. The essentials:
as §1

The nature of experiment [5]: Quantitative High-Throughput drug screen in 47 multiple myeloma cell lines against the NCATS MIPE library collection: U266_ATCC cell viability assay (AID 1919864). Further: nearly all actives have a fitted effect of over 35% in size. Further: potency means the concentration at half of the fitted maximal effect. The essentials:
as §1

Experiment [6] can be described thus: Quantitative High-Throughput drug screen in 47 multiple myeloma cell lines against the NCATS MIPE library collection: XG6_PLB cell viability assay (AID 1919865). Further: nearly all actives have a fitted effect of over 40% in size. Further: potency means the concentration at half of the fitted maximal effect. A digest of the protocol: as §1
Experiment [7] is described as follows: Quantitative High-Throughput drug screen in 47 multiple myeloma cell lines against the NCATS MIPE library collection: XG1_PLB cell viability assay (AID 1919866). Further: nearly all actives have a fitted effect of over 35% in size. Further: potency means the concentration at half of the fitted maximal effect. A digest of the protocol: as §1
Experiment [8] is described as follows: Quantitative High-Throughput drug screen in 47 multiple myeloma cell lines against the NCATS MIPE library collection: VP6_DJ cell viability assay (AID 1919867). Further: nearly all actives have a fitted effect of over 40% in size. Further: potency means the concentration at half of the fitted maximal effect. A digest of the protocol:
as §1

Experiment [9] is described as follows: Quantitative High-Throughput drug screen in 47 multiple myeloma cell lines against the NCATS MIPE library collection: PE2_PLB cell viability assay (AID 1919869). Further: nearly all actives have a fitted effect of over 35% in size. Further: potency means the concentration at half of the fitted maximal effect. A digest of the protocol: as §1
Experiment [10] can be described thus: Quantitative High-Throughput drug screen in 47 multiple myeloma cell lines against the NCATS MIPE library collection: PCM6_Riken cell viability assay (AID 1919870). Further: nearly all actives have a fitted effect of over 30% in size. Further: potency means the concentration at half of the fitted maximal effect. A digest of the protocol:
as §1

Experiment [11] is described as follows: Quantitative High-Throughput drug screen in 47 multiple myeloma cell lines against the NCATS MIPE library collection: RPMI8226_ATCC cell viability assay (AID 1919871). Further: nearly all actives have a fitted effect of over 30% in size. Further: potency means the concentration at half of the fitted maximal effect. The essentials: as §1
Experiment [12] is described as follows: Quantitative High-Throughput drug screen in 47 multiple myeloma cell lines against the NCATS MIPE library collection: OPM2_DSMZ cell viability assay (AID 1919872). Further: nearly all actives have a fitted effect of over 30% in size. Further: potency means the concentration at half of the fitted maximal effect. The essentials: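 Myeloma cells (500 per well) were exposed to MIPE 4.0 compounds by pin transfer and incubated 48 hours at 37C, 5% CO2. Viability was read as ATP by CellTiter-Glo luminescence, normalised to DMSO (100%) and media-only (0%) wells.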

Experiment [13] can be described thus: Quantitative High-Throughput drug screen in 47 multiple myeloma cell lines against the NCATS MIPE library collection: KMS11_JCRBsus cell viability assay (AID 1919873). Further: nearly all actives have a fitted effect of over 50% in size. Further: potency means the concentration at half of the fitted maximal effect. The essentials: as §1
Experiment [14] can be described thus: qHTS drug screen for cell cycle checkpoint inhibitors in PARPi-resistant BRCA-mutant ovarian cancer cell lines. (AID 1963452; calls by dose curve). Conditions: PEO1/OlaR viability, CellTiter-Glo luminescence, 96 h, stronger effect = lower value. The essentials: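 PEO1, PEO4 and PEO1/OlaR ovarian cancer cells, 600 per well, exposed 96 h at 37C to a dilution series. Viability read by CellTiter-Glo luminescence, normalized to DMSO and empty wells; activity summarized as Z-AUC.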

A short description of experiment [15]: Quantitative High-Throughput drug screen in 47 multiple myeloma cell lines against the NCATS MIPE library collection: KMS28BM_JCRB cell viability assay (AID 1919874). Further: nearly all actives have a fitted effect of over 35% in size. Further: potency means the concentration at half of the fitted maximal effect. A digest of the protocol: as §1
A short description of experiment [16]: Quantitative High-Throughput drug screen in 47 multiple myeloma cell lines against the NCATS MIPE library collection: UTMC2_PLB cell viability assay (AID 1919868). Further: nearly all actives have a fitted effect of over 55% in size. Further: potency means the concentration at half of the fitted maximal effect. The settings on record: CellTiter-Glo ATP luminescence, 48 h; viability (% of DMSO control): at 45.8 µM (top of the series) unless noted. A digest of the protocol:
as §1
(Cellular ATP, detected with luciferase, serves as a proxy for viable cell number.)

The nature of experiment [17]: qHTS for identification of novel therapeutic agents for treatment of microphthalmiaassociated transcription factor (MiT) renal cell carcinoma (RCC) (AID 1963991). The settings on record: CellTiter-Glo, 48 h, stronger effect = lower value. A digest of the protocol: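 Three TFE3-fusion RCC lines (UOK109, UOK124, UOK145), 500 cells/well in complete medium, were treated with MIPE 4.0 compounds for 48 hours at 37 C. Viability was by CellTiter-Glo luminescence, normalized to DMSO (100%) and empty wells (0%); curves fitted over 11 concentrations.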
(In general: qHTS replaces the single test concentration by a dilution series.)

Experiment [18] can be described thus: Quantitative High-Throughput drug screen in 47 multiple myeloma cell lines against the NCATS MIPE library collection: SKMM1_PLB cell viability assay (AID 1919863). Further: nearly all actives have a fitted effect of over 35% in size. Further: potency means the concentration at half of the fitted maximal effect. Conditions: SKMM1 myeloma viability, CellTiter-Glo ATP, 48 h; viability: stronger effect = lower value. A digest of the protocol:
as §1

Setting [19] is: measured here: PEO1 parental Z-AUC.

Inconclusive results are not listed. The source made the active and inactive calls. Unless noted, the call rests on the fitted dose curve; in most records, active means well fitted cell-killing curve with a large enough effect; inconclusive means small, poorly fitted or top-dose-only effect, or effect the other way; inactive means no such curve, though single readings can be large or run the other way.

Turning to `Clc1ccc2ncc(-c3cccc(NC4CNC4)n3)n2c1`, the Potency in [1] was 8.33 µM (active); in [2], 14.8 µM (active); in [3] it was 23.5 µM (active); in experiment [4], 14.8 µM (active); in [5], 18.7 µM (active); in experiment [6] it was 8.33 µM (active). The Potency was 14.8 µM (active) in experiment [7]; 16.6 µM (active) in experiment [8]; 16.6 µM (active) in experiment [9]; 18.7 µM (active) in experiment [10]; 20.9 µM (active) in experiment [11]; 23.5 µM (active) in experiment [12]. The Potency in [13] is 20.9 µM (active). The Z-AUC in experiment [14] is -0.578 (inactive); in experiment [14] (setting [19]) it was 0.128; in experiment [14] (measured here: PEO4 Z-AUC) it was -0.613.

For the molecule `C=CC(=O)Nc1cccc(Oc2nc(Nc3ccc(N4CCN(C)CC4)cc3OC)ncc2Cl)c1`, the Potency in experiment [1] is 16.6 µM (active); in experiment [2], 0.001 µM (active); in [3], 0.0026 µM (active); in experiment [4], 0.662 µM (active); in [5] it was 23.5 µM (active); in experiment [7], 0.0047 µM (active). In addition, the Potency in experiment [8] was 0.0187 µM (active); in experiment [9], 0.526 µM (active); in [10], 7.43 µM (active); in [13] it was 13.2 µM (active); in experiment [15] it was 20.9 µM (active). For the same molecule, the figures for the Z-AUC in experiment [14], in experiment [14] (setting [19]) and in experiment [14] (measured here: PEO4 Z-AUC) were -0.915 (inactive), -0.879 and -0.954, respectively.

For `Clc1cccc(-c2nnnn2Cc2cccnc2)c1Cl`, the Potency result in [1], in experiment [3], in experiment [4], in experiment [16], in [11] and in experiment [12] was “inactive” throughout. Besides, in [15], the Potency result is “inactive”. Also, the Potency in experiment [2] is 3.72 µM (active); in experiment [7], 18.7 µM (active). In addition, the z-score in [17] (TFE3-RCC UOK109 viability, measured here: UOK109 Z-AUC) was determined as 0.93; in experiment [17] (TFE3-RCC viability, measured here: UOK124 Z-AUC), 0.545; in experiment [17] (TFE3-RCC viability, measured here: UOK145 Z-AUC), 0.374.

In the case of `c1nc2nc(Nc3ccc(N4CCOCC4)cc3)nc(NC3CCCCC3)c2[nH]1`, the Potency is 5.26 µM (active) in experiment [1]; 3.32 µM (active) in experiment [2]; 18.7 µM (active) in experiment [3]; 4.69 µM (active) in experiment [4]; 16.6 µM (active) in experiment [5]; 2.09 µM (active) in experiment [6]. For the same molecule, the Potency in experiment [7] is 1.48 µM (active); in experiment [8], 3.32 µM (active); in [16], 2.64 µM (active); in experiment [9] it was 3.72 µM (active); in experiment [10], 5.9 µM (active); in experiment [11] it was 11.8 µM (active). For the same molecule, the values for the Potency in [12], in experiment [13] and in experiment [15] were 11.8 µM (active), 5.26 µM (active) and 4.18 µM (active), respectively. Further, the Z-AUC in experiment [14] was -0.117 (inactive); in experiment [14] (setting [19]), 0.016; in [14] (measured here: PEO4 Z-AUC) it was -0.143.

On to `Nc1nccc(Oc2ccc(NC(=O)c3c[nH]cc(-c4ccc(F)cc4)c3=O)cc2F)c1Cl`, for which the Potency is 18.7 µM (active) in experiment [1]; 18.7 µM (active) in experiment [2]; 26.4 µM (active) in experiment [3]; 23.5 µM (active) in experiment [4]; 20.9 µM (active) in [5]; 16.6 µM (active) in experiment [6]. For the same molecule, the Potency in experiment [7] is 18.7 µM (active); in experiment [8], 16.6 µM (active); in experiment [16], 29.6 µM (active); in [9], 18.7 µM (active); in experiment [10], 18.7 µM (active); in experiment [11], 20.9 µM (active). In addition, the Potency in experiment [15] was 20.9 µM (active). In addition, the Z-AUC in [14] is -0.747 (inactive); in experiment [14] (setting [19]), -0.587; in experiment [14] (measured here: PEO4 Z-AUC) it was -1.14.

Take `OCc1ccc(-c2ccc(-c3ccc(CO)s3)o2)s1`: the Potency in experiment [1] was 18.7 µM (active); in experiment [2], 1.87 µM (active); in experiment [3], 16.6 µM (active); in [4], 6.62 µM (active); in [5], 3.32 µM (active); in experiment [6], 16.6 µM (active). The Potency in experiment [8] is 20.9 µM (active); in experiment [16], 16.6 µM (active); in experiment [9], 3.72 µM (active); in [11] it was 23.5 µM (active); in experiment [12], 23.5 µM (active); in [13], 11.8 µM (active). In addition, the figures for the Z-AUC in [14], in experiment [14] (setting [19]) and in [14] (measured here: PEO4 Z-AUC) were 1.64 (inactive), 1.79 and 1.79, respectively.

Take `Nc1ccc(C(=O)c2cc3c(ccc4ccccc43)[nH]2)cc1`: the Potency in [1] is 4.18 µM (active); in [2], 0.743 µM (active); in experiment [3] it was 2.64 µM (active); in [4], 7.43 µM (active); in experiment [5], 14.8 µM (active); in [6] it was 0.662 µM (active). Besides, the Potency in experiment [7] is 0.662 µM (active); in experiment [8], 3.72 µM (active); in experiment [16], 9.35 µM (active); in experiment [9] it was 2.96 µM (active); in experiment [12] it was 6.62 µM (active); in experiment [13], 0.743 µM (active). The Potency in [15] was 0.935 µM (active). Also, the Z-AUC is -0.0185 (inactive) in experiment [14], -0.727 in experiment [14] (setting [19]) and -0.792 in [14] (measured here: PEO4 Z-AUC).

Consider `CNC(=O)c1ccc(N2C(=S)N(c3cnc(C#N)c(C(F)(F)F)c3)C(=O)C23CCC3)cc1F`, for which the Potency entry in experiment [1], in experiment [12], in experiment [13] and in [15] was “inactive” in each case. For the same molecule, the Potency in [2] is 0.526 µM (active); in [3] it was 0.118 µM (active); in experiment [4] it was 2.64 µM (active); in experiment [5], 0.662 µM (active); in experiment [6] it was 0.0935 µM (active); in experiment [8], 1.05 µM (active). The Potency is 3.32 µM (active) in [16] and 1.05 µM (active) in experiment [9]. Also, the figures for the Z-AUC in experiment [14], in experiment [14] (setting [19]) and in [14] (measured here: PEO4 Z-AUC) were 0.293 (inactive), -0.208 and 0.0749, respectively.

In the case of `COc1ccc(C=Cc2cc(OC)c(OC)c(OC)c2)cc1O`, the Potency result in [1], in experiment [2], in experiment [4], in experiment [5], in [6] and in [7] was “inactive” throughout. Besides, the Potency result in experiment [8], in experiment [16], in [9], in experiment [10], in experiment [12] and in experiment [13] was “inactive” each time. The Potency result in [15] is “inactive”. In addition, the viability in experiment [18] is 34.9% (inactive).

Take `CC(C)(C)c1cnc(CSc2cnc(NC(=O)C3CCNCC3)s2)o1`: the Potency in experiment [1] was 0.296 µM (active); in experiment [2] it was 2.35 µM (active); in [4], 0.296 µM (active); in experiment [18], 264 nM (active); in experiment [5], 0.118 µM (active); in experiment [6], 0.209 µM (active). Also, the Potency in experiment [7] is 0.296 µM (active); in experiment [8], 0.148 µM (active); in [16] it was 0.187 µM (active); in experiment [9], 0.296 µM (active); in experiment [12], 0.235 µM (active); in [13], 0.132 µM (active). The Potency in [15] is 0.148 µM (active). Moreover, the figures for the Z-AUC in [14], in experiment [14] (setting [19]) and in experiment [14] (measured here: PEO4 Z-AUC) were -0.758 (inactive), -1.2 and -0.895, respectively.

Broadly, the viability is the share of living cells, or the viability signal relative to a control.

(Values after PubChem BioAssay (NCATS).)
